Screens deposited in PubChem BioAssay by National Center for Advancing Translational Sciences (NCATS).
ELG1 DNA repair – blocks ELG1-dependent DNA repair in HEK293T cells. actives 2.3% (n = 330,000). AID 504467. Potency, µM (doses to about 46.1 µM), inactives show top-dose activity change, negative = inhibition, actives largely listed as inhibitors. HEK293T ELG1-luciferase reporter, luminescence, 16 h; DNA damage induced by 5-fluorouridine; also: nearly all actives have a fitted effect of over 55% in size
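Luminescence from the luciferase reporter, measured 30 min after ONE-Glo reagent at room temperature, was the read-out. Beforehand, 2,000 cells per well were exposed for 16 hr at 37 °C to 5-fluorouridine together with compound or vehicle.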
TDP1 cell noCPT – qHTS for Inhibitors of human tyrosyl-DNA phosphodiesterase 1 (TDP1): qHTS in cells in absence of CPT | Potency, µM (titrated, usually from 46.2 µM), for the others: top-dose activity change, negative = growth inhibition, actives largely listed as inhibitors | actives 15% (n = 420,000) | DT40 Tdp1-/- hTDP1 cells, no CPT, ATP luminescence, 48 h; also: nearly all actives have a fitted effect of over 55% in size
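Growth kinetics read by CellTiter-Glo luminescence after ≥48 hr at 37 °C. Cells: DT40 Tdp1-/- stably carrying human TDP1, 400 per well, compound exposure in the absence of CPT (DMSO vehicle).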
Gal4-VP16 FLuc – Gal4-VP16 reporter inhibition counter-screen | Drosophila S2 Gal4-VP16 UAS-luciferase, luminescence, 20 h | Potency, µM (top dose mostly 53.6 µM), inactives show top-dose activity, negative = inhibition, most hits filed as inhibitors | actives 3.5% (n = 310,000) | AID 2546;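 also: Gal4-VP16 expression switched on by copper sulfate through the metallothionein promoter; nearly all actives have a fitted effect of over 50% in size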
DT40 TDP1 CPT – DT40-hTDP1 cell growth loss with CPT. Potency, µM (titrated, usually from 46.2 µM), for the others: top-dose activity change, negative = growth inhibition, usual class: inhibitors. actives 12% (n = 420,000). chicken DT40 Tdp1-/-;hTDP1 cells + 20 nM CPT, ATP luminescence, 48 h; also: nearly all actives have a fitted effect of over 55% in size
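Chicken DT40 Tdp1-/- cells complemented with human TDP1, 400 cells/well, exposed to compounds plus 20 nM camptothecin for at least 48 h at 37 C; viability read as ATP content by CellTiter-Glo luminescence.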
ALOX12 inh – ALOX12 (human) lipoxygenase inhibition; Potency, µM (titrated, usually from 108 µM), without a hit: at the top dose activity change, negative = inhibition, hits mostly inhibitors; actives 1.1% (n = 580,000); AID 1671190; purified 12hLO, xylenol orange hydroperoxide absorbance; P18054
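Purified human 12hLO (150 nM final) in 25 mM Hepes, 0.01% Triton X-100, pH 7.0 was preincubated 15 min at room temperature with compound. Then 40 uM arachidonic acid was added, 30 min. Hydroperoxide was read by Fe-XO absorbance ratio 573/405 nm.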
RORg inh – ROR gamma (mouse) transcription inhibition; P51450; Drosophila S2 Gal4-RORgamma UAS-luciferase reporter, 20 h; Potency, µM (highest dose often 53.6 µM), for the others: at the highest dose activity change, negative = inhibition, actives largely listed as inhibitors; actives 5.4% (n = 310,000); AID 2551; also: nearly all actives have a fitted effect of over 60% in size
Target sequence (P51450 whole entry, looked up, the tested form may be a part): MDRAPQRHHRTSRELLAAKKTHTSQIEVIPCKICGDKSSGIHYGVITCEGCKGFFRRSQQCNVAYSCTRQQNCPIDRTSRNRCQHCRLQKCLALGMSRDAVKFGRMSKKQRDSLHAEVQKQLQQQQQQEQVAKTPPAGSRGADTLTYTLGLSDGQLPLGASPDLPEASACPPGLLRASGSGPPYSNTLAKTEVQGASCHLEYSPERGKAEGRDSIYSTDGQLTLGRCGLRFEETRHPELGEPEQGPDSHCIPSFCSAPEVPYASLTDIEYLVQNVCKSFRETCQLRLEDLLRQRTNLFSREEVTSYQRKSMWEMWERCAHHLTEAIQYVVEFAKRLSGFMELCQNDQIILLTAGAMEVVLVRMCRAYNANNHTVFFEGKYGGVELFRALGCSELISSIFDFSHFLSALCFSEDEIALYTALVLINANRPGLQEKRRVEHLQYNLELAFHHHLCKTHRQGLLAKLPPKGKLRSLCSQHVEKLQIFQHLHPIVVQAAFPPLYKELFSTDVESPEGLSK
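In this cell-based reporter format, copper sulfate (700 uM final) drives Gal4–ROR gamma fusion expression from a metallothionein promoter in Drosophila Schneider cells; compounds preincubated 1 hr, reporter read after 20 hr at ambient temperature.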
* = called active by the depositor; u = inconclusive; x = no result shown; [ ] = another dose, or the depositor's remark. Compounds with a hit are over-represented: about 15% of the library has one in this group of screens. Calls follow the shape of the dose curve; as a rule, active = well fitted curve in the direction sought with a large enough effect; inconclusive = small, poorly fitted or top-dose-only effect, or another doubt; inactive = no such curve, though single readings can be large; an effect the other way counts as inactive or inconclusive. % is scaled to controls: 0 for no effect and ±100 for the full control effect; potency is read from the fitted curve at half-maximal effect.

SMILES | ELG1 DNA repair | TDP1 cell noCPT | Gal4-VP16 FLuc | DT40 TDP1 CPT | ALOX12 inh | RORg inh
Cc1ccc2nc(C)cc(C(=O)OC(C)C(=O)NC3CCCC3)c2c1 (stereo not given) | x | x | x | x | -10.1% | x
Cc1ccc(C)c(NC(=O)Cn2nc3c(cc2=O)CCCCC3)c1 | x | x | x | x | 21.8% | x
O=C(NCc1cccnc1)C1CCN(Cc2cc3ccccc3n2Cc2cccc(Cl)c2)CC1 | x | 18.4µM* | x | u | -19.6% | x
CCn1c(CC2C(=O)N(C(C)C)c3ccccc32)nc2ccccc2c1=O (stereo not given) | x | x | x | x | 0.8% | x
CCc1nc(OCC(=O)c2ccccc2)c(C#N)c2c1COC(C)(C)C2 | u | 18.4µM* | 0.2% | u | 40.3% | -9.9%
Cc1ccc(S(=O)(=O)N(CCc2ccccc2)CC(=O)Nc2ccc(Br)cc2)cc1 | x | 16.4µM* | x | u | -0.6% | x
CC(C)C(NC(=O)c1ccccc1)C(=O)OCC(=O)N1CCCC1 (stereo not given) | 13.1% | 8.7% | x | -0.2% | -12.2% | x
Cn1c(=O)[nH]c(=O)c2c1nc(NCCN1CCOCC1)n2Cc1ccc(F)cc1 | x | x | x | x | 31.8% | x
O=C1Nc2ccccc2O[C@H]2C[C@@H]1N(Cc1nccs1)C2 | x | x | x | x | 39.5%[176 µM] | x
Cc1cccc(NC(=O)c2nc[nH]c2C(=O)N[C@@H](C)C(=O)OC(C)(C)C)c1 | -8.3% | u | 7.08µM* | 18.4µM* | 0.0% | 3.16µM*
CN(C)CCCN(C(=O)c1ccc(Br)s1)c1nc2cc3c(cc2s1)OCCO3 | 21.0% | u | x | 29.1µM* | u | x
Nc1nnnn1/N=C/c1cccc(OCc2ccccc2Cl)c1 | u | u | u | 25.9µM* | 0.0% | u
CN(C)C[C@@H]1CN(c2ncccn2)C[C@H]1NS(=O)(=O)Cc1ccc(F)cc1 | x | x | x | x | 40.8% | x
Cc1ccc(CNC(=O)[C@H]2CCC[C@H]2NC(=O)c2ccncc2)o1 | x | x | x | x | 53.5% | x
O=[N+]([O-])c1ccc(O)c(/C=N/Nc2ccc(Cl)nn2)c1 | u | 1.16µM* | 1.41µM* | 1.16µM* | 3.4% | 1µM*
COc1ccc(Br)cc1C(=O)Nc1cccc(NC(=O)c2ccco2)c1 | 20.6µM* | 18.4µM* | -4.7% | u | 0.0% | 26.1%
Cc1cc2ccccc2n1CC(=O)N1CCN(CC(=O)NC2CC2)CC1 | x | x | x | x | 4.2% | x
S=c1nc(-c2ccccc2)[nH]c2ccccc12 | -6.4% | -25.2% | 7.08µM* | u | -13.2% | 0.794µM*
Cc1ccc(CSc2nnc(CCCCCNC(=O)OC(C)(C)C)o2)cc1 | u | 18.4µM* | -6.1% | 23.1µM* | 0.0% | u
CC[N+](CC)(CC#Cc1ccccc1)CC(=O)c1ccc(Cl)cc1 | -6.6% | 5.8µM* | u | 5.8µM* | -23.7% | -4.9%
Cc1ccc(NC(=O)CN2CCc3ccccc3C2)cc1S(=O)(=O)N(C)C | u | 23.1µM* | -7.6% | u | -18.0% | 22.0%
O=C(Nc1cccc(C(=O)OCc2cc(=O)n3c4c(sc3n2)CCCC4)c1)c1ccccc1 | x | 16.4µM* | x | u | -19.5% | x
Cc1ccc(Nc2nc(-c3cc4cc([N+](=O)[O-])ccc4oc3=O)cs2)cc1 | x | x | x | x | 16.0% | x
COc1ccc(C(C)NC(=O)c2[nH]c3c(c2C)C(=O)CCC3)cc1F (stereo not given) | x | x | x | x | -19.9% | x
NS(=O)(=O)c1ccc(CNC(=S)NC2CCCC2)cc1 | -2.2% | -20.6% | -10.1% | 15.7% | 1.5% | 2.5%
SMILES | ELG1 DNA repair | TDP1 cell noCPT | Gal4-VP16 FLuc | DT40 TDP1 CPT | ALOX12 inh | RORg inh
NC(=O)N/N=C1\c2ccccc2-c2c(C(N)=O)cccc21 | 3.5% | -4.1% | 5.4% | -52.9% | 0.0% | -30.3%
CCc1nc2c(OCCOc3ccc(F)cc3)cccn2c1N(C=O)Cc1ccc(OC)cc1 | x | u | x | u | -5.7% | x
COc1ccc2c(C)c(CC(=O)Nc3cccc(Cl)c3)c(=O)oc2c1 | x | x | x | x | 5.2% | x
COCCn1c(C)cc(-c2csc(NCc3ccccc3OC)n2)c1C | x | x | x | x | 61.6% | x
CC1=NN(c2ccc(Cl)cc2)C(=O)/C1=C\c1cccn1-c1ccc(S(N)(=O)=O)cc1 | -17.2% | 14.6µM* | u | u | -26.4% | u
O=C1C(=O)c2cccnc2-c2ncccc21 | x | 0.0052µM* | x | 0.0326µM* | 3.98µM* | x
Cc1nnc2n1N=CC=C(c1ccccc1)S2 | 2.5% | 5.17µM* | 15.6% | 8.2µM* | -24.5% | u
c1cnc(N2CCN(Cc3c[nH]c4ccccc34)CC2)nc1 | 1.1% | 2.06µM* | -12.1% | 1.84µM* | 0.0% | -12.3%
O=C(CN1C(=O)C(=O)c2ccccc21)c1ccc(Cl)cc1 | -8.6% | 3.26µM* | -3.9% | 5.8µM* | 12.4% | 29.3%
CCNc1c(NC(=O)c2ccccc2Br)c(=O)oc2ccccc12 | x | x | x | x | -0.5% | x
CC(C)(C)c1cc(CC2(NCc3ccc(Cl)cc3)COC2)no1 | x | x | x | x | -28.7%[176 µM] | x
CCOCCCNc1nc2c(c(=O)n(C)c(=O)n2C)n1Cc1ccc(Cl)cc1Cl | x | x | x | x | 8.5% | x
CCCc1noc(-c2ccn3c(CNC(=O)Cc4ccccc4OC)nnc3c2)n1 | x | x | x | x | 50.1µM* | x
O=C(CCNS(=O)(=O)c1ccc2c(c1)CCN2C(=O)C1CC1)N1CCN(c2cccc(Cl)c2)CC1 | x | 9.2µM* | x | 5.8µM* | -2.7% | x
Cc1ccc(OCCn2cnc3cc([N+](=O)[O-])ccc3c2=O)cc1 | 20.6µM* | u | -9.9% | u | 3.2% | -12.6%
CN1CCN(c2oc(-c3ccco3)nc2C#N)CC1 | x | x | x | x | -18.0% | x
O=C(C[n+]1csc2ccccc21)c1cccc([N+](=O)[O-])c1 | x | 10µM* | x | 11.2µM* | x | x
O=C(COc1ccccc1Cl)N1CCC(c2nc3ccccc3o2)CC1 | x | x | x | x | -3.7% | x
Cc1cc(C)cc(NC(=O)COC(=O)c2n[nH]c3ccccc23)c1 | u | -11.4% | -11.3% | -6.6% | -8.8% | 17.8%
Cc1noc(C)c1S(=O)(=O)Nc1ccc(C(=O)Nc2ccc(C(C)C)cc2)cc1 | x | 9.2µM* | x | 11.6µM* | -19.1% | x
CCCc1noc(-c2ccn3c(CNC(=O)c4c(F)cccc4F)nnc3c2)n1 | x | x | x | x | 64.8% | x
O=C(NCC1CCCO1)c1cnc2c(c1)N(Cc1ccccc1)CCC2 (stereo not given) | x | x | x | x | 0.7%[176 µM] | x
